Screening data deposited in PubChem BioAssay by Columbia University Molecular Screening Center.
VCAM1 TNFa pot = potentiators of TNFa-induced VCAM1 expression, primary screen, imaging, HUVEC, TNFa stimulus, immunofluorescence. HUVEC TNFa-stimulated VCAM-1 immunofluorescence, high-content imaging; scaled per plate to unstimulated/TNFa-only wells. activation, % at 2 µM. actives 0.19% (n = 93,000). AID 808, 2007;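 active means activation above the screen mean plus 3 SD, with well images confirming the hit on visual review, cut at about 28% in these data, passing the limit was not always enough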;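 further: signal is the number of cytoplasmic VCAM-1 stained grains per positive cell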
VCAM1 pot confirm = potentiators of TNFa-induced VCAM1 expression, confirmation, imaging, HUVEC, triplicate retest; activation, % at 2 µM; shares compounds with VCAM1 TNFa pot; 230 tested, under 10 active; HUVEC TNFa-stimulated VCAM-1 immunofluorescence imaging; AID 1034, 2008;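 active means activation above 30% in triplicate retests at 2 µM, then confirmed by visual review of the well images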;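 further: scaled per plate between unstimulated and TNFa-stimulated DMSO control wells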
Active calls of the source: *. The entries come from a sample that favours hits as a whole.

SMILES	VCAM1 TNFa pot	others
O=c1[nH]c(=O)n(Cc2ccc(F)cc2)c(O)c1C=NCCCO	-5
O=C1C2CCCN2C(c2cccnc2)N1c1ccc(Cl)c(Cl)c1 (stereo not given)	-75
Cc1ccc(-c2nc3ccccc3c(=O)n2-c2nccs2)cc1	56*	VCAM1 pot confirm=-17
Cc1ccc(C2SCC(=O)Nc3c2c(=O)[nH]n3C2CCOC(C)(C)C2)cc1 (stereo not given)	-3
CCCC12CN3CN(C1)CC(CCC)(C3)C2O (stereo not given)	33*	VCAM1 pot confirm=-20
CCCC(C)C1(CC)C(=O)NC(=Nc2ccccc2OC)NC1=O (stereo not given)	-1
CCC(=O)c1cc(F)c(N2CCN(CC)CC2)cc1C	-1
COc1cc2c3c(c1OC)-c1cc(O)ccc1CC3NCC2 (stereo not given)	-44
COc1ccc(OP(=O)(Nc2ccccc2)Nc2ccccc2)cc1	5
CCCOC(=O)c1c(N)n(Cc2cccs2)c2nc3ccccc3nc12	-4
